From article PMC4336329 (PLoS ONE, 2015) come the findings set out here.

The structures appear in SMILES notation. In all, about 310,000 compounds went through this assay and about 14,000 (4.5%) showed an effect of 50% or more. Effects have a minus sign here. The full list was thinned out, with strong results kept by preference.
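Also: peak tail current of the secondary pulse compared with the same well before compound.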

Chain of human ether-à-go-go-related gene (hERG) potassium channel (Q12809 whole entry, looked up): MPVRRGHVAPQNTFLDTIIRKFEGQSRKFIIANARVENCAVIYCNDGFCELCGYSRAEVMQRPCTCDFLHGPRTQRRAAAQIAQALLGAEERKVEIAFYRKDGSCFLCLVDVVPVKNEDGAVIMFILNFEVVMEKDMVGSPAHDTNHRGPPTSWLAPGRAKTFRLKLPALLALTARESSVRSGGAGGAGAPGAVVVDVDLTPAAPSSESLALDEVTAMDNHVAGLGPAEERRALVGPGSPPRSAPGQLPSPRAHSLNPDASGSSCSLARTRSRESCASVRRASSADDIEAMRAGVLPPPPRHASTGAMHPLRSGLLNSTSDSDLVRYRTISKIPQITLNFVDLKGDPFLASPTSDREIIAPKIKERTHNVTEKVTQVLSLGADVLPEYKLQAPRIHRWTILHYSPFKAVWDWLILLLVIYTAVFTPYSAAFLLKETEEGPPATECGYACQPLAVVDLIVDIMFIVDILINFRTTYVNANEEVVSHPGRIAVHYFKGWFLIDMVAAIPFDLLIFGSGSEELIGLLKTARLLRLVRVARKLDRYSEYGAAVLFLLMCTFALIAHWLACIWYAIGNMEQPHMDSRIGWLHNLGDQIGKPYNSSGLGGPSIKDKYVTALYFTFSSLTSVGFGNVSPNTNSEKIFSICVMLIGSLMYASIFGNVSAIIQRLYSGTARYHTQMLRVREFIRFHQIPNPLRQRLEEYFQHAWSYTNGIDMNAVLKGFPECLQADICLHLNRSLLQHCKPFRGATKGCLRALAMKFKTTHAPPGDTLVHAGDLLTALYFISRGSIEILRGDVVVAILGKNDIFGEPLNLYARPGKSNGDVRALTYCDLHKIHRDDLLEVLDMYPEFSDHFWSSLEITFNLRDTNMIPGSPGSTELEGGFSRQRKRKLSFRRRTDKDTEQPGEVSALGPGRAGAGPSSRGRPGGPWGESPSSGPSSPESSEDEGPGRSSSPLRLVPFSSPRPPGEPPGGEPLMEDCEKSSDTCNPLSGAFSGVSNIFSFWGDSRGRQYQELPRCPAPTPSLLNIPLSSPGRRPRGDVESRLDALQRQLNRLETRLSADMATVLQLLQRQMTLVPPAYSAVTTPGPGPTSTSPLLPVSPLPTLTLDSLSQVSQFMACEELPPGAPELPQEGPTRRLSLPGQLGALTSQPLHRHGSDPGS

The experiment concerns the target human ether-à-go-go-related gene (hERG) potassium channel (human, UniProt Q12809). The experiment is described as follows: primary screen, population patch clamp on CHO cells stably expressing hERG; higher = less effect of the substance.
Turning to `O=C(COc1ccccc1Cl)NCCCNC(=O)c1ccco1`, the “hERG current change (%, negative = inhibition) at 10uM” value is given as 2.17%.

`Cc1ccc(N(C(=O)c2ccc(S(=O)(=O)N3CCCC3)cc2)C2C=CS(=O)(=O)C2)cc1` (centres unmarked): the “hERG current change (%, negative = inhibition) at 10uM” value came to -32.9%.

Take `CC(=O)OCCCCCCCCCCC[N+]1(C)CCCCC1.[I-]`: the “hERG current change (%, negative = inhibition) at 10uM” value turned out to be -7.49%.

With `CCOc1cc(C2NC(=O)NC(C)=C2C(C)=O)cc(Cl)c1OCC(=O)O` (centres unmarked), the “hERG current change (%, negative = inhibition) at 10uM” value was 5.35%.

Consider `CN1CCN(C(=O)CCN2C(=O)/C(=C/c3cccc(Br)c3)SC2=S)CC1`, for which the “hERG current change (%, negative = inhibition) at 10uM” value turned out to be 11.4%.

With `CCCc1nnc(SCC(=O)N(CC)CC)n1CC1CCCO1` (centres unmarked), the “hERG current change (%, negative = inhibition) at 10uM” value stood at 21.9%.

Turning to `CCn1c(SC)nnc1C1CCN(S(=O)(=O)c2ccc(OC)cc2)CC1`, the “hERG current change (%, negative = inhibition) at 10uM” value was determined as -4.3%.

Turning to `CCCCOc1cc(C(=O)OCCN(CC)CC)ccc1N.Cl`, the “hERG current change (%, negative = inhibition) at 10uM” value was -53.6%.

On to `Cc1cc(C(=O)N/N=C/c2sccc2C)no1`, for which the “hERG current change (%, negative = inhibition) at 10uM” value is 17.2%.

For the molecule `CC(C)CN(C(=O)COC(=O)c1ccc(-c2ccccc2)cc1)C1CCS(=O)(=O)C1` (centres unmarked), the “hERG current change (%, negative = inhibition) at 10uM” value is 17.5%.

For `Cc1ccc(NC(=O)NCC(c2ccccc2)N(C)C)cc1` (centres unmarked), the “hERG current change (%, negative = inhibition) at 10uM” value is on record as 12.4%.

Regarding `COCCn1c(SCC(=O)Nc2ccccc2OC)nnc1-c1ccco1`, the “hERG current change (%, negative = inhibition) at 10uM” value is -13.6%.

Take `Cc1c(C(=O)NCc2ccco2)cccc1[N+](=O)[O-]`: the “hERG current change (%, negative = inhibition) at 10uM” value is -6.07%.

In the case of `COc1c(F)c(F)c(C(=O)Nc2ccc(N3CCN(Cc4ccccc4)CC3)cc2)c(F)c1F`, the “hERG current change (%, negative = inhibition) at 10uM” value is on record as -14.6%.

For the molecule `O=C(NCCCc1ccccc1)c1ccc(CS(=O)Cc2ccc(Cl)cc2)o1` (centres unmarked), the “hERG current change (%, negative = inhibition) at 10uM” value is -74.3%.

Regarding `CC(C)Cn1c(SCC(=O)NCc2ccc(Cl)cc2)nnc1-c1cccc(S(=O)(=O)N2CCOCC2)c1`, the “hERG current change (%, negative = inhibition) at 10uM” value was -52.9%.

As for `CS(=O)(=O)N1CCN(CC2CC3C=CC2C3)CC1.O=C(O)C(=O)O` (centres unmarked), the “hERG current change (%, negative = inhibition) at 10uM” value is 5.01%.

For `O=C(CSc1ncn[nH]1)Nc1cccc2ccccc12`, the “hERG current change (%, negative = inhibition) at 10uM” value came out at 3.88%.

In the case of `COC(=O)C(CC(C)C)NC(=O)CNC(=O)c1ccccc1C` (centres unmarked), the “hERG current change (%, negative = inhibition) at 10uM” value is 3.34%.

As to `CCn1cc(/C=C/C(=O)Nc2ccc(C)cc2Br)cn1`, the “hERG current change (%, negative = inhibition) at 10uM” value is reported as -30.7%.

With `Cc1ccsc1C(=O)OCC(=O)NC1CCCC1`, the “hERG current change (%, negative = inhibition) at 10uM” value amounted to 13%.

Regarding `COC(=O)C1=C(C(=O)OC)[N+]2=C3N(C(=O)NC2(C)C)[C@H](CO)C[C@@]32c3ccccc3N(Cc3ccccc3)[C@@H]12`, the “hERG current change (%, negative = inhibition) at 10uM” value stood at -11.2%.

On to `O=[N+]([O-])c1ccccc1/C=N/NC1=NCCN1`, for which the “hERG current change (%, negative = inhibition) at 10uM” value is given as 7.6%.

On to `COC(=O)C1=C(C)N(c2ccc(Br)cc2)C(=O)/C1=C\c1ccco1`, for which the “hERG current change (%, negative = inhibition) at 10uM” value is recorded as 2.22%.

With `COc1ccc(-c2csc(NC(=O)c3ccc(S(=O)(=O)N4CCc5ccccc5C4)cc3)n2)c(OC)c1`, the “hERG current change (%, negative = inhibition) at 10uM” value is reported as 23%.

With `CC(C)(C)c1cc(C(=O)NNc2cccc(Cl)c2)n(Cc2ccccc2)n1`, the “hERG current change (%, negative = inhibition) at 10uM” value is listed as -4.28%.

Consider `Cc1c(CN2CCCC(C(=O)c3cccc(OC(C)C)c3)C2)c(=O)n(-c2ccccc2)n1C` (centres unmarked), for which the “hERG current change (%, negative = inhibition) at 10uM” value is given as -57.2%.

`Cc1ccccc1-c1nc(CN2CCC(C(=O)NCCC3=CCCCC3)CC2)c(C)o1`: the “hERG current change (%, negative = inhibition) at 10uM” value is reported as -66.7%.

As for `O=C(C1=C(O)C(=O)N(CC2CCCO2)C1c1ccc(Cl)cc1Cl)c1ccco1` (centres unmarked), the “hERG current change (%, negative = inhibition) at 10uM” value is 18.5%.

With `CC(C)Cn1c(CCCNC(=O)c2ccc(F)cc2)nc2ccccc21`, the “hERG current change (%, negative = inhibition) at 10uM” value is on record as -50.3%.

Turning to `Cl.O.O=C1C2CCCCN2C(=O)N1CCCCN1CCN(c2ccccc2Oc2ccccc2)CC1` (centres unmarked), the “hERG current change (%, negative = inhibition) at 10uM” value is given as -55.7%.

For the molecule `Cc1cccc(N2CCN(C(=O)Cn3cccc3)CC2)c1C`, the “hERG current change (%, negative = inhibition) at 10uM” value is 2.77%.

As to `CCn1c(SCC(=O)N2CCCC2)nc2ccccc2c1=O`, the “hERG current change (%, negative = inhibition) at 10uM” value is on record as -23%.

As for `COc1ccc(-c2cnnc(N/N=C/c3ccc(O)c(OC)c3)n2)cc1`, the “hERG current change (%, negative = inhibition) at 10uM” value is recorded as -50.1%.

For the molecule `Cc1ccc(-c2nc(-c3cccnc3)sc2CC(=O)O)cc1`, the “hERG current change (%, negative = inhibition) at 10uM” value is 11%.

Take `COc1ccc(Oc2ccccc2/C=N/O)cc1`: the “hERG current change (%, negative = inhibition) at 10uM” value amounted to 4.99%.

`CCOCCCN(C(=O)c1snc(C(N)=O)c1N)C(C(=O)NC1CCCC1)c1ccc(O)cc1` (centres unmarked): the “hERG current change (%, negative = inhibition) at 10uM” value is 3.52%.

As to `O=C1CCCC2=C1C(c1cccnc1)Nc1ccccc1N2` (centres unmarked), the “hERG current change (%, negative = inhibition) at 10uM” value is listed as 5.41%.

For the molecule `COc1ccc(/C(C)=N/NC(=O)C2C3CCCCC32)c(OC)c1` (centres unmarked), the “hERG current change (%, negative = inhibition) at 10uM” value is given as -0.79%.

As to `CN(c1ccc(C(=O)N2CCCCC2)cc1)S(=O)(=O)c1ccccc1`, the “hERG current change (%, negative = inhibition) at 10uM” value turned out to be -10.8%.

In the case of `Cc1cc(C)nc(Oc2ccc(Br)cc2Br)n1`, the “hERG current change (%, negative = inhibition) at 10uM” value was 19.1%.

Regarding `O=C(O)C(=O)O.OC(CNCCc1ccc(C(F)(F)F)cc1)COC(c1ccccc1)c1ccccc1` (centres unmarked), the “hERG current change (%, negative = inhibition) at 10uM” value is given as -34.7%.

Consider `Cl.N=c1sccn1CC(=O)Nc1cc(S(=O)(=O)N2CCCC2)ccc1Cl`, for which the “hERG current change (%, negative = inhibition) at 10uM” value was -39.5%.

`Nc1nc(N2CCCCC2)nc(N(c2ccccc2)c2ccccc2)n1`: the “hERG current change (%, negative = inhibition) at 10uM” value is reported as 17.1%.

Consider `Cn1nc(C(=O)NCC2CCCO2)c2ccccc2c1=O` (centres unmarked), for which the “hERG current change (%, negative = inhibition) at 10uM” value is -3%.

As for `O=C(N/N=C/c1cccs1)c1cccc(NC(=O)c2ccc(Cl)cc2)c1`, the “hERG current change (%, negative = inhibition) at 10uM” value is 7.57%.

Turning to `Cc1ccc(C(c2nnnn2Cc2ccccc2)N2CC=C(c3ccc(F)cc3)CC2)cc1` (centres unmarked), the “hERG current change (%, negative = inhibition) at 10uM” value was determined as 11.5%.

As for `CCC1(Cc2ccccc2)NC(=O)c2ccccc2O1` (centres unmarked), the “hERG current change (%, negative = inhibition) at 10uM” value was determined as 2.36%.

Turning to `CSc1cccc(CN2CCCC(C(=O)Nc3cccc(-n4cccn4)c3)C2)c1` (centres unmarked), the “hERG current change (%, negative = inhibition) at 10uM” value was -28.6%.

With `COC(=O)CCC(=O)N1CCCC(CNS(=O)(=O)c2ccc(OC)cc2)C1` (centres unmarked), the “hERG current change (%, negative = inhibition) at 10uM” value is recorded as 39.4%.

With `CCC(=O)N1CCc2cc(Br)cc(S(=O)(=O)CCC(=O)NCCc3ccccc3)c21`, the “hERG current change (%, negative = inhibition) at 10uM” value came out at 3.68%.

On to `CCCn1c(=O)c2c(nc3n2CCCN3CCc2ccccc2)n(C)c1=O`, for which the “hERG current change (%, negative = inhibition) at 10uM” value was -65.4%.

For `Cc1ncc(CN2CCCC(C(=O)c3cccc(Cl)c3)C2)s1` (centres unmarked), the “hERG current change (%, negative = inhibition) at 10uM” value was -13.6%.

For `COc1ccc(NC(=S)N2CCC(NC(=O)c3ccco3)CC2)cc1`, the “hERG current change (%, negative = inhibition) at 10uM” value was -6.59%.

Turning to `COc1ccc(CN2C(=NC(=O)CCc3ccccc3)SC3CS(=O)(=O)CC32)cc1` (centres unmarked), the “hERG current change (%, negative = inhibition) at 10uM” value was 3.85%.

`CN(Cc1ccccc1)C(=O)COC(=O)C1CCN(S(=O)(=O)c2ccc(Cl)c(C(F)(F)F)c2)CC1`: the “hERG current change (%, negative = inhibition) at 10uM” value is reported as -15.8%.

With `CC(=O)c1ccc(NC(=O)CNCc2cccs2)cc1.O=C(O)C(=O)O`, the “hERG current change (%, negative = inhibition) at 10uM” value was found to be -0.848%.

As to `COc1ccc(C(=O)NC(=S)NCc2cccnc2)cc1Cl`, the “hERG current change (%, negative = inhibition) at 10uM” value is -1.7%.

For the molecule `COCCN1CCC(CNCc2cn[nH]c2-c2ccc(C)c(C)c2)C1` (centres unmarked), the “hERG current change (%, negative = inhibition) at 10uM” value is -3.39%.
